Experimental data: PubChem BioAssay AID1159580 (chemical genetic matrix, 2015)
In all, about 5,500 compounds went through this assay and about 2,000 (36%) were called active. Roughly 18% stayed inconclusive and do not appear here. Rule as the data show it: active = normalized growth mostly below about 0.91 (no sharp cut-off); inconclusive = no clear call, values can overlap the other calls; inactive = mostly above about 0.92. This is one part of the list.

Assay: chemical genetic growth profiling, strain panel (AID 1159580);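 also: tested at 20 µM; growth read once vehicle control cultures reached saturation at 30 °C; 1 = growth at the plate median or of vehicle wells; lower values mean less growth of the strain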
Details: growth OD

Measured: normalized growth

CC[C@@]1(O)C[C@H](O[C@H]2C[C@H](N(C)C)[C@H](O)[C@H](C)O2)c2c(cc3c(c2O)C(=O)c2c(O)ccc(O)c2C3=O)[C@H]1C(=O)OC
inactive: S. cerevisiae deletion strains, locus YJR066W, strain TOR1, active compounds read low 0.957 | S. cerevisiae deletion strains, locus YKL009W, strain mrt4, active compounds read low 0.961 | S. cerevisiae deletion strains, locus YKL068W, active compounds read low 0.982 | S. cerevisiae deletion strains, locus YKL085W, strain MDH1 (second series), active compounds read low 1 | S. cerevisiae deletion strains, locus YKL085W, strain MDH1, active compounds read low 1 | S. cerevisiae deletion strains, locus YKL160W, strain elf1, active compounds read low 0.924 | S. cerevisiae deletion strains, locus YKR026C, strain gcn3, active compounds read low 0.994 | S. cerevisiae deletion strains, locus YKR091W, strain srl3, active compounds read low 0.958 | S. cerevisiae deletion strains, locus YLL026W, active compounds read low 0.975 | S. cerevisiae deletion strains, locus YLL041C, strain sdh2, active compounds read low 0.935 | S. cerevisiae deletion strains, locus YLR027C, strain aat2, active compounds read low 0.975 | S. cerevisiae deletion strains, locus YLR113W, strain HOG1, active compounds read low 0.95 | S. cerevisiae deletion strains, locus YLR357W, strain rsc2, active compounds read low 0.907 | S. cerevisiae deletion strains, locus YLR384C, strain iki3, active compounds read low 0.957 | S. cerevisiae deletion strains, locus YML120C, strain ndi1, active compounds read low 1.02 | S. cerevisiae deletion strains, locus YMR125W, strain sto1, active compounds read low 1.02 | S. cerevisiae deletion strains, locus YMR129W, active compounds read low 0.997 | S. cerevisiae deletion strains, locus YMR231W, strain pep5, active compounds read low 1 | S. cerevisiae deletion strains, locus YNL071W, strain lat1, active compounds read low 0.951 | S. cerevisiae deletion strains, locus YNL183C, strain NPR1, active compounds read low 0.941 | S. cerevisiae deletion strains, locus YNL248C, strain rpa49, active compounds read low 0.974 | S. cerevisiae deletion strains, locus YNL271C, strain bni1, active compounds read low 0.96 | S. cerevisiae deletion strains, locus YNL298W, strain CLA4, active compounds read low 0.98 | S. cerevisiae deletion strains, locus YNL322C, strain KRE1 (second series), active compounds read low 0.972 | S. cerevisiae deletion strains, locus YNR049C, strain mso1, active compounds read low 0.926 | S. cerevisiae deletion strains, locus YOL012C, strain htz1 0.253 | S. cerevisiae deletion strains, locus YOR001W, strain rrp6, active compounds read low 1.01 | S. cerevisiae deletion strains, locus YOR070C, strain gyp1, active compounds read low 0.989 | S. cerevisiae deletion strains, locus YOR080W, strain dia2, active compounds read low 0.916 | S. cerevisiae deletion strains, locus YOR083W, strain WHI5, active compounds read low 0.918 | S. cerevisiae deletion strains, locus YOR231W, strain MKK1, active compounds read low 0.975 | S. cerevisiae deletion strains, locus YPL106C, strain sse1, active compounds read low 0.909 | S. cerevisiae deletion strains, locus YPL240C, strain hsp82, active compounds read low 0.933 | S. cerevisiae deletion strains, locus YPL256C, strain CLN2, active compounds read low 0.983 | S. cerevisiae deletion strains, locus YPR141C, strain kar3, active compounds read low 0.967
active: S. cerevisiae deletion strains, locus YJR075W, strain HOC1, active compounds read low 0.0948 | S. cerevisiae deletion strains, locus YKR001C, strain vps1, active compounds read low 0.0857 | S. cerevisiae deletion strains, locus YLL001W, strain dnm1, active compounds read low 0.884 | S. cerevisiae deletion strains, locus YLR039C, strain RIC1, active compounds read low 0.113 | S. cerevisiae deletion strains, locus YLR058C, strain SHM2, active compounds read low 0.0794 | S. cerevisiae deletion strains, locus YLR102C, strain apc9, active compounds read low 0.467 | S. cerevisiae deletion strains, locus YLR221C, strain rsa3, active compounds read low 0.877 | S. cerevisiae deletion strains, locus YLR258W, strain gsy2, active compounds read low 0.905 | S. cerevisiae deletion strains, locus YLR262C, strain YPT6 (second series), active compounds read low 0.701 | S. cerevisiae deletion strains, locus YLR262C, strain YPT6, active compounds read low 0.13 | S. cerevisiae deletion strains, locus YLR268W, strain sec22, active compounds read low 0.112 | S. cerevisiae deletion strains, locus YLR320W, strain mms22, active compounds read low 0.844 | S. cerevisiae deletion strains, locus YLR330W, strain CHS5, active compounds read low 0.0655 | S. cerevisiae deletion strains, locus YLR342W, strain FKS1 (second series), active compounds read low 0.0959 | S. cerevisiae deletion strains, locus YLR342W, strain FKS1, active compounds read low 0.865 | S. cerevisiae deletion strains, locus YLR370C, strain arc18, active compounds read low 0.88 | S. cerevisiae deletion strains, locus YLR371W, strain rom2, active compounds read low 0.15 | S. cerevisiae deletion strains, locus YLR418C, strain cdc73, active compounds read low 0.138 | S. cerevisiae deletion strains, locus YML016C, strain PPZ1, active compounds read low 0.0829 | S. cerevisiae deletion strains, locus YML032C, strain rad52, active compounds read low 0.121 | S. cerevisiae deletion strains, locus YML124C, strain tub3, active compounds read low 0.195 | S. cerevisiae deletion strains, locus YMR058W, strain fet3, active compounds read low 0.416 | S. cerevisiae deletion strains, locus YMR078C, strain ctf18, active compounds read low 0.147 | S. cerevisiae deletion strains, locus YMR205C, strain PFK2, active compounds read low 0.871 | S. cerevisiae deletion strains, locus YMR223W, strain ubp8, active compounds read low 0.157 | S. cerevisiae deletion strains, locus YMR263W, strain SAP30, active compounds read low 0.377 | S. cerevisiae deletion strains, locus YMR307W, strain GAS1, active compounds read low 0.149 | S. cerevisiae deletion strains, locus YNL067W, strain RPL9B, active compounds read low 0.0765 | S. cerevisiae deletion strains, locus YNL153C, strain GIM3, active compounds read low 0.0856 | S. cerevisiae deletion strains, locus YNL209W, strain ssb2, active compounds read low 0.82 | S. cerevisiae deletion strains, locus YNL233W, strain BNI4, active compounds read low 0.0884 | S. cerevisiae deletion strains, locus YNL250W, strain rad50, active compounds read low 0.738 | S. cerevisiae deletion strains, locus YNL307C, strain MCK1, active compounds read low 0.0826 | S. cerevisiae deletion strains, locus YNR052C, strain pop2, active compounds read low 0.0986 | S. cerevisiae deletion strains, locus YOL147C, strain pex11, active compounds read low 0.13 | S. cerevisiae deletion strains, locus YOR061W, strain CKA2, active compounds read low 0.0764 | S. cerevisiae deletion strains, locus YOR069W, strain VPS5, active compounds read low 0.0745 | S. cerevisiae deletion strains, locus YOR106W, strain vam3, active compounds read low 0.703 | S. cerevisiae deletion strains, locus YOR136W, strain idh2, active compounds read low 0.203 | S. cerevisiae deletion strains, locus YOR144C, strain elg1, active compounds read low 0.298 | S. cerevisiae deletion strains, locus YOR184W, strain ser1, active compounds read low 0.0852 | S. cerevisiae deletion strains, locus YOR265W, strain rbl2, active compounds read low 0.899 | S. cerevisiae deletion strains, locus YOR270C, strain vph1, active compounds read low 0.656 | S. cerevisiae deletion strains, locus YOR290C, strain snf2, active compounds read low 0.711 | S. cerevisiae deletion strains, locus YOR316C, strain cot1, active compounds read low 0.21 | S. cerevisiae deletion strains, locus YPL051W, strain arl3, active compounds read low 0.756 | S. cerevisiae deletion strains, locus YPL078C, strain atp4, active compounds read low 0.867 | S. cerevisiae deletion strains, locus YPL241C, strain CIN2, active compounds read low 0.0834 | S. cerevisiae deletion strains, locus YPR119W, strain clb2, active compounds read low 0.2 | S. cerevisiae deletion strains, locus YPR163C, strain tif3, active compounds read low 0.115 | S. cerevisiae deletion strains, locus YPR167C, strain met16, active compounds read low 0.125 | S. cerevisiae deletion strains, strain wtn01, active compounds read low 0.0957 | S. cerevisiae strains, strain wild type, active compounds read low 0.0706
